# Inconclusive results are not listed. Calls of active or inactive are those of the source. The call rests on the fitted dose curve; in most records, active means well fitted curve in either direction with a large enough effect (not every such curve was filed as active); inconclusive means small, poorly fitted or top-dose-only effect, or another doubt; inactive means flat fitted curve, though single readings scatter.
# Molecular target: Mitogen-activated protein kinase 10 (Mus musculus) (UniProt Q61831)
# Assay: JNK3 AlphaScreen Assay (AID 530);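 further: kinase came from lysate of stimulated human HepG2 cells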
# Conditions: JNK3 lysate, c-Jun phosphorylation; series mostly up to 57.1 µM; activity change, negative = inhibition: at the top concentration
# Source text: NIH Chemical Genomics Center [NCGC]
# NIH Molecular Libraries Screening Centers Network [MLSCN]
# The c-jun N-terminal kinase (JNK) family are serine/threonine protein kinases that phosphorylate c-jun, a component of the transcription factor […] (AP-1). JNK kinases are members of the mitogen-activated protein kinase family including the extracellular regulated kinases and p38 kinases. Three JNK genes (JNK 1, 2, and 3) have been identified in humans so far. JNK1 and JNK2 have a broad distribution and JNK3 is primarily found in neuronal tissues and cardiac myocytes.
# JNK3 has been under consideration as a target for the treatment of neurodegenerative disorders. […] JNK pathway is also involved in pathological process in a mouse model of Parkinson's disease (Xia et al., 2001).
# Given these potential tissue distributions and links to neuroprotection, JNK3 inhibitors should provide useful investigational tools to study the role of this kinase in several diseases including, arthritis, stroke, myocardial infarction, ischemic injury and Parkinson's disease.
# A homogeneous AlphaScreen is developed to measure the activity of JNK3. AlphaScreen is a two bead-based proximity-dependent chemical energy transfer luminescent assay platform. The phosphorylation of a biotinylated c-jun substrate by JNK3 can be detected with an antibody raised against phosphorylated c-jun. This process brings streptavidin donor beads and Protein-A acceptor beads to within a proximity range of <200 nm, and subsequently lead a chemical luminescent reaction upon exciting donor beads with 680 nm laser excitation light. Inhibition of JNK3 activity by small molecules and subsequent decrease in the antibody binding to biotinylated c-jun could attenuate or abolish this chemical luminescent reaction.
# Yang DD, Kuan CY, Whitmarsh AJ, Rincon M, Zheng TS, Davis RJ, Rakic P and Flavell RA (1997) Absence of excitotoxicity-induced apoptosis in the hippocampus of mice lacking the Jnk3 gene. Nature 389:865-870. [PMID: 9349820]
# Herdegen T, Claret FX, Kallunki T, Martin-Villalba A, Winter C, Hunter T, and Karin M (1998) Lasting N-terminal phosphorylation of c-Jun and activation of c-Jun N-terminal kinases after neuronal injury. J.Neurosci. 18:5124-5135. [PMID: 9651196]
# Xia XG, Harding T, Weller M, Bieneman A, Uney JB and Schulz JB (2001) Gene transfer of the JNK interacting protein-1 protects dopaminergic neurons in the MPTP model of Parkinson's disease. Proc.Natl.Acad.Sci.U.S.A. 98:10433-10438.
# NCGC Assay Protocol Summary:
# GST-cJun (1-79) (Stratagene, La Jolla CA, #205145) was biotnylated by PerkinElmer (PerkinElmer-BioSignalInc. Montreal, Canada) and was detectable by the streptavidin Donor beads. Anti-(phospho)cJun (Ser73) antibody was from UpState (Charlottesvilles, VA, #06-659). JNK3-containing lysates were generated from HepG2 cells and pre-activated by interleukin1-beta and tumor necrosis factor alpha. All reagents were stored at -20 C before using. Phosphorylated biotinylated-GST-cJun was recognized by Anti-(phospho)cJun (Ser73) antibody and this process brings acceptor and donor beads together. Therefore JNK3 phosphorylation of cJun can be measured by Alpha reading by EnVision (PerkinElmer, Boston, MA).
# The composition of kinase buffer was (in mM) 20 tris- HCl (pH 7.6) 10 MgCl2, 1 DTT, and 0.1 Na3VO4 and 0.01% Tween-20. Beads were diluted in detection buffer containing (in mM) 20 tris-HCl (pH 7.7), 20 NaCl and 80 EDTA and 0.3% BSA. The assay was performed at room temperature. All compounds were screened as titrations from 0.6 nM to 46 uM final concentration. The assay was performed in 1536-well format (white solid bottom and untreated) as follows:
# Sequence,Parameter,Value,Description
# 1,Reagent,3 uL,Biotin-GST-cJun, Anti-(phospho)cJun and pre-activated JNK3-containing lysates
# 2,Compound,23 nL,Final concentration was 0.6nM to 46uM
# 3,Time,15 minutes,Room Temperature
# 4,Reagent,1 uL,ATP final concentration 10uM
# 6,Reagent,0.5 uL,2ng/well bead mixture
# […]
# On the % scale 0 is the no-effect control and ±100 the full control effect.
row,SMILES,"activity change, negative = inhibition"
1,Cc1ccc(C)c([N+](=O)[O-])c1,-4.61% (inactive)
2,C/C=C1\CC2C=CC1C2 (stereo not given),9.11% (inactive)
3,c1ccc2n[nH]nc2c1,10.3% (inactive)
4,CCC=O,4.48% (inactive)
5,O=C(O[C@@H](C(=O)O)[C@@H](OC(=O)c1ccccc1)C(=O)O)c1ccccc1,-13.5% (inactive)
6,N#Cc1ccccc1,-9.14% (inactive)
7,CSc1ccc(C=O)cc1,13.6% (inactive)
8,S=C([S-])NCCNC(=S)[S-].[Zn+2],-23.8% (inactive)
9,C=CCCCCCC,-10.6% (inactive)
10,C=Cc1ccccn1,5.87% (inactive)
11,ClC/C=C/CCl,14.8% (inactive)
12,CC(C)CCOC(=O)/C=C/c1ccccc1,5.94% (inactive)
13,CC(=O)OC(C)=O,5.97% (inactive)
14,CCCCC/C=C/C=C/C=O,-5.94% (inactive)
15,CC(C)c1ccccc1,-5.02% (inactive)
16,CCNc1cc(O)ccc1C,-0.332% (inactive)
17,OC/C(Br)=C(\Br)CO,14.9% (inactive)
18,Cc1ccccc1C#N,15.9% (inactive)
19,C=CC(=O)NC(C)C,-0.0517% (inactive)
20,Cc1c(N)cccc1[N+](=O)[O-],-17.6% (inactive)

row,SMILES,"activity change, negative = inhibition"
1,O=C(O)c1ccccc1[N+](=O)[O-],-7.14% (inactive)
2,CCOCCO,3.12% (inactive)
3,CC(=O)OCc1ccco1,16% (inactive)
4,CCC(C)(C)C,13.8% (inactive)
5,OC1CCCC1,1.92% (inactive)
6,C/C=C(/C)C#N,3.39% (inactive)
7,Cc1ccc2c(c1[N+](=O)[O-])C(=O)c1ccccc1C2=O,-2.79% (inactive)
8,Cc1ccc(Cl)cc1,0.373% (inactive)
9,Nc1cccc2c(=O)[nH][nH]c(=O)c12,6.72% (inactive)
10,CCCCC(CC)CNCC(CC)CCCC (stereo not given),19.1% (inactive)
11,C=C(C)C1CC=C(C)C(OC(C)=O)C1 (stereo not given),0.678% (inactive)
12,C=C(C)C(=O)OCCCCCC,18.9% (inactive)
13,CCN(C(=O)N(CC)c1ccccc1)c1ccccc1,7.03% (inactive)
14,O=C1CCCCC1,22.9% (inactive)
15,O=Cc1ccc(CO)o1,9.35% (inactive)
16,FB(F)F,-16.9% (inactive)
17,O=C(O)CNC(=O)c1ccc([N+](=O)[O-])cc1,8.25% (inactive)
18,CC(=O)c1cccc([N+](=O)[O-])c1,10.3% (inactive)
19,CC(C)(c1cc(Br)c(OCC(Br)CBr)c(Br)c1)c1cc(Br)c(OCC(Br)CBr)c(Br)c1 (stereo not given),6.52% (inactive)
20,O=C(O)c1cccc([N+](=O)[O-])c1,26% (inactive)
